# ALR inh – inhibitors of human sulfhydryl oxidase ALR; purified ALR, DTT oxidation, H2O2 HRP-luminol luminescence; inhibition, % (no concentration beside the values); 290,000 tested, 3.8% active; AID 485317;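 active = mean replicate inhibition above about 79%, with every replicate also reaching it, limit read from the data; inconclusive = only one of the two criteria met; inactive = mean below limit and not every replicate reaching it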
# NPR1 activator – GC-A (human) enzyme activation; P16066; HEK293 GC-A cells, cGMP TR-FRET, EC30 ANP; 0% at EC30 ANP, 100% saturating ANP; activation, % at 10 µM; 370,000 tested, 0.14% active; AID 1671463; in the data active = activation above about 40%
# HDAC3 inhib – human HDAC3 inhibition; recombinant HDAC3, fluorogenic peptide/trypsin coupled, fluorescence; inhibition, % at 8.3 µM; 320,000 tested, 0.15% active; in the data active = inhibition above about 26%, passing the limit was not always enough; inconclusive = no clear call, values can overlap the other calls
# Target sequence (O15379 whole entry, looked up): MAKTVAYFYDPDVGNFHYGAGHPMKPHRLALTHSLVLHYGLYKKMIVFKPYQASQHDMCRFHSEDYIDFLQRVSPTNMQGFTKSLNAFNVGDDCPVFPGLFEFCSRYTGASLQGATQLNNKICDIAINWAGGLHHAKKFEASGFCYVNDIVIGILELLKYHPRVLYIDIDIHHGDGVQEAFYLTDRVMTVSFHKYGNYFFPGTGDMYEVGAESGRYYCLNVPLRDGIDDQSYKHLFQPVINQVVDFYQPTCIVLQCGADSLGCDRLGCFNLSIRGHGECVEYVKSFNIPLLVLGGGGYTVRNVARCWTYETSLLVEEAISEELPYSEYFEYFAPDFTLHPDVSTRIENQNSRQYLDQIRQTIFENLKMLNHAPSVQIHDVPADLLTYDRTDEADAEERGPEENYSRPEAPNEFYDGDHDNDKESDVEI
# NPR2 activator – GC-B (human) receptor activation | activation, % at 10 µM | HEK293-GC-B cells, CNP EC30, cGMP TR-FRET; 0% at EC30 CNP, 100% saturating CNP | 370,000 tested, 0.11% active;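 active = activation at 10 µM reaching about 35% in either raw or pattern-adjusted values, limit read from the data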
# The depositor's hits bear a star; ? = inconclusive; / = no result shown. This excerpt belongs to a sample that is enriched for hits.
SMILES,ALR inh,NPR1 activator,HDAC3 inhib,NPR2 activator
CC(=O)Nc1ccc(-c2csc(Nc3ccc(Cl)cn3)n2)cc1,/,-5,6,-1
N#CCC(=O)Nc1ccc(C(=O)OCC(=O)NC(=O)Cc2ccccc2)cc1,99*,0,-1,0
CC(C(=O)NCc1ccccc1)N1CCN(c2ccc(F)cc2)CC1 (centres undefined),17,5,-1,0
O=C(N/C(=C\c1ccco1)C(=O)N1CCCC1CO)c1ccccc1 (centres undefined),/,2,2,0
CC(=O)N1CCN(c2ccc(NCc3ccc(Br)o3)cc2)CC1,99*,-1,-1,-8
S=c1[nH]nc(-c2ccc(Cl)cc2)n1-c1ccc(Cl)cc1,82*,0,-4,1
COC(=O)CCCC(=O)N1CCC(CCC(=O)NCc2ccc(F)cc2)CC1,/,-4,4,2
C=C(C)CN=CC1(C)CCC(C)=CO1 (centres undefined),/,0,/,8
Cc1ccc(C(=O)OCN2C(=O)c3ccccc3C2=O)c(O)c1,2,-5,-5,1
Cc1cccc(C2NC(=O)c3c(sc(C)c3C)N2)c1O (centres undefined),/,-4,1,-5
Cc1ccc(NC(NC(=O)c2ccccc2[N+](=O)[O-])C(Cl)(Cl)Cl)cc1 (centres undefined),99*,-4,0,0
O=C(CSCc1ccc(F)cc1)NC1CCCC1,-4,-1,-2,6
Cc1cccc2c(SCC(N)=O)nc(-c3ccccc3)nc12,-3,-1,-6,0
Cc1cccc(N2CCN(C(=O)CCNS(=O)(=O)c3cccs3)CC2C)c1 (centres undefined),93*,-4,2,1
COc1ccc2nc(C)cc(SCC(=O)N/N=C/c3ccc(O)c(O)c3)c2c1,88*,-6,0,2
COC(=O)c1nc(-c2ccccc2)nc(-c2ccccc2)c1C(=O)OC,-2,0,11,-3
Cc1cc(C)c(C)c(S(=O)(=O)N2CCC(C(=O)NNC(=O)c3ccccc3O)CC2)c1C,/,6,/,5
CCOc1ccc(-n2c(SCC(N)=O)nc3sc4c(c3c2=O)CCN(C)C4)cc1,/,7,2,1
COc1ccc(CNc2nc3ccccc3n2C)c(O)c1,/,2,0,0
CSc1nc(O)c(Nc2cccc(Cl)c2)c(=O)[nH]1,89*,2,-2,-5
CCOC(=O)NNC(=O)c1[nH]c2ccc(Br)cc2c1-c1ccccc1,-1,-12,3,-4
CC(=O)Nc1ccc2c(c1)C(C)(C)C(C)N2C (centres undefined),99*,-4,-2,-4
C#CCCC(=O)O[C@H]1CCC[C@@]2(C(=O)N(Cc3ccccc3)c3ccccc32)[C@H]1NC(=O)CCc1ccccc1,/,-4,/,-3
Oc1ccc(/C=N/Nc2ncnc3c2ncn3Cc2ccccc2)cc1O,96*,-1,8,5
C=CCc1cc(/C=C2/NC(=S)NC2=O)cc(OC)c1O,34,-5,2,-11
SMILES,ALR inh,NPR1 activator,HDAC3 inhib,NPR2 activator
COc1ccc(N2CCN(C(c3ccc4ncccc4c3)c3nnnn3C(C)C)CC2)cc1 (centres undefined),76*,-4,2,1
Cc1cc(C)n2cc(CSCc3ccco3)nc2n1,/,0,3,1
Cc1ccc2c(c1)c1c(n2CC(O)CNC2CCCCC2)CCCC1 (centres undefined),99*,-18,-5,-13
COc1ccc(C2C(C(=O)N3CCOCC3)CC(=O)N2c2ccc(OC)cc2)cc1 (centres undefined),/,-7,/,-8
O=C(N/N=C/c1ccccc1O)c1cccc(C(F)(F)F)c1,-6,-7,1,-1
O=C(NCC(c1ccccc1)N1CCCC1)C1CCN(C(=O)Nc2ccccc2)CC1 (centres undefined),/,-1,/,2
CC(=O)CC[C@H]1CC[C@]2(CCCN(C(=O)C3CCCCC3)C2)O1,/,2,/,4
CCCCN(C)C(=O)CS(=O)(=O)Cc1nc(-c2cccc(OC)c2)oc1C,99*,1,-1,-5
NC(=O)SCC(=O)Nc1ccccc1C(=O)O,94*,3,1,9
O=C1c2ccccc2NC(c2ccc(-c3cccc([N+](=O)[O-])c3)o2)N1O (centres undefined),90*,0,8,-5
Cc1ccc(CCC(=O)Nc2ccccc2C(=O)O)o1,21,-1,-7,-2
CC1Oc2cc3oc4c(O)c(O)ccc4c(=O)c3c(O)c2C1(C)C (centres undefined),98*,/,9,/

# High-throughput results deposited in PubChem by several laboratories.
